Results reported in PubChem BioAssay (NCATS).
Results filed as inconclusive are left out. Where a call stands in place of a potency, no number is given. Unmarked numbers belong to inactive results. The source made the active and inactive calls. Calls follow the shape of the dose curve; as a rule, active = well fitted curve in the direction sought with a large enough effect; inconclusive = small, poorly fitted or top-dose-only effect, or another doubt; inactive = no such curve, though single readings can be large; an effect the other way counts as inactive or inconclusive.

Assays:
[1] = target: Rap guanine nucleotide exchange factor 3 (Homo sapiens) (UniProt O95398); test: Confirmatory qHTS for antagonist of cAMP-regulated guanine nucleotide exchange factor 3 (EPAC1) (AID 1645880); also: nearly all actives have a fitted effect of over 55% in size; also: potency is read from the fitted curve at half-maximal effect
Procedure, shortened: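 Nucleotide exchange uses 100 nM EPAC1, 250 nM RAP1B-BODIPY-GDP and 50 uM GDP, with compounds in a concentration-titration series. After 5 min at room temperature, fluorescence (480 nm ex/540 nm em) is read every 5 min for 30 min. Data are normalized to control ATA and DMSO.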

[2] = target: Rap guanine nucleotide exchange factor 3 (Homo sapiens) (UniProt O95398); test: Confirmatory qHTS for agonist of cAMP-regulated guanine nucleotide exchange factor 3 (EPAC1) (AID 1645881); also: nearly all actives have a fitted effect of over 75% in size; also: potency is read from the fitted curve at half-maximal effect;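 as to activation: EPAC1 catalysed release of BODIPY-GDP from Rap1B seen as fluorescence loss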
[3] = target: Rap guanine nucleotide exchange factor 4 (Homo sapiens) (UniProt Q8WZA2); test: Confirmatory qHTS for agonist of cAMP-regulated guanine nucleotide exchange factor 4 (EPAC2) (AID 1645884);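 also: nucleotide exchange releases bodipy-GDP from Rap1 and this lowers its fluorescence; nearly all actives have a fitted effect of over 65% in size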; also: potency is read from the fitted curve at half-maximal effect
[4] = target: Rap guanine nucleotide exchange factor 4 (Homo sapiens) (UniProt Q8WZA2); test: Confirmatory qHTS for antagonist of cAMP-regulated guanine nucleotide exchange factor 4 (EPAC2) (AID 1645885); also: nearly all actives have a fitted effect of over 25% in size
[5] = target: Rap guanine nucleotide exchange factor 3 (Homo sapiens) (UniProt O95398); test: Counterscreen qHTS for antagonist of cAMP-regulated guanine nucleotide exchange factor 3 (EPAC1) (AID 1645888);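 also: fluorescence loss as bound BODIPY-GDP is released from Rap1B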
Procedure, shortened: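 Rap1B-BODIPY-GDP 250 nM + GDP 50 uM; cpds 7-pt, final 9.74 nM–152 uM (activator mode) or from 7.32 nM upwards (inhibitor mode); RT; FI 480/540 nm at 5 and 30 min, then ± cAMP, reread.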

Sequence of Rap guanine nucleotide exchange factor 3 (Homo sapiens) (O95398 whole entry, looked up): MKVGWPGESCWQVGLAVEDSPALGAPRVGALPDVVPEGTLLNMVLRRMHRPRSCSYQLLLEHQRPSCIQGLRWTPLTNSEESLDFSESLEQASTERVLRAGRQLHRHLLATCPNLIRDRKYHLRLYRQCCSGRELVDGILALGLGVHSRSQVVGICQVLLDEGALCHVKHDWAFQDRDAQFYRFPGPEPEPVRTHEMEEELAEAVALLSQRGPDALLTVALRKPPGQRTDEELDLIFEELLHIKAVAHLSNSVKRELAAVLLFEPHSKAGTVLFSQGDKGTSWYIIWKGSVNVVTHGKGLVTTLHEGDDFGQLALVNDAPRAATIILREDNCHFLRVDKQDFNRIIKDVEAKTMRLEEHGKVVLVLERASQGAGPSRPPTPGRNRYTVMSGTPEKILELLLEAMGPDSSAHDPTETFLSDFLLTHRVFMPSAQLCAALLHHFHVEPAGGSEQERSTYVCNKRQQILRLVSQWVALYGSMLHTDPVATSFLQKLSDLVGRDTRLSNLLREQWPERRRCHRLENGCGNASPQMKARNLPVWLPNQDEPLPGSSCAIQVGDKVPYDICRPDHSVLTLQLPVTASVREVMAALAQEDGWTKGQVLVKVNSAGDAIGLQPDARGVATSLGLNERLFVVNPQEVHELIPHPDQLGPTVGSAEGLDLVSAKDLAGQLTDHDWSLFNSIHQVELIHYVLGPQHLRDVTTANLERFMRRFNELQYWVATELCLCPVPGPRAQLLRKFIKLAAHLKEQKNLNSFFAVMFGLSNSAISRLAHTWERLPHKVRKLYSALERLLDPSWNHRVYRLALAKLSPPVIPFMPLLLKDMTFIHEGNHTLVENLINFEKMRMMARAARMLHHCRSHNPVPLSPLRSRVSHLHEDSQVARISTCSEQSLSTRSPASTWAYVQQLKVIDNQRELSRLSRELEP
Sequence of Rap guanine nucleotide exchange factor 4 (Homo sapiens) (Q8WZA2 whole entry, looked up): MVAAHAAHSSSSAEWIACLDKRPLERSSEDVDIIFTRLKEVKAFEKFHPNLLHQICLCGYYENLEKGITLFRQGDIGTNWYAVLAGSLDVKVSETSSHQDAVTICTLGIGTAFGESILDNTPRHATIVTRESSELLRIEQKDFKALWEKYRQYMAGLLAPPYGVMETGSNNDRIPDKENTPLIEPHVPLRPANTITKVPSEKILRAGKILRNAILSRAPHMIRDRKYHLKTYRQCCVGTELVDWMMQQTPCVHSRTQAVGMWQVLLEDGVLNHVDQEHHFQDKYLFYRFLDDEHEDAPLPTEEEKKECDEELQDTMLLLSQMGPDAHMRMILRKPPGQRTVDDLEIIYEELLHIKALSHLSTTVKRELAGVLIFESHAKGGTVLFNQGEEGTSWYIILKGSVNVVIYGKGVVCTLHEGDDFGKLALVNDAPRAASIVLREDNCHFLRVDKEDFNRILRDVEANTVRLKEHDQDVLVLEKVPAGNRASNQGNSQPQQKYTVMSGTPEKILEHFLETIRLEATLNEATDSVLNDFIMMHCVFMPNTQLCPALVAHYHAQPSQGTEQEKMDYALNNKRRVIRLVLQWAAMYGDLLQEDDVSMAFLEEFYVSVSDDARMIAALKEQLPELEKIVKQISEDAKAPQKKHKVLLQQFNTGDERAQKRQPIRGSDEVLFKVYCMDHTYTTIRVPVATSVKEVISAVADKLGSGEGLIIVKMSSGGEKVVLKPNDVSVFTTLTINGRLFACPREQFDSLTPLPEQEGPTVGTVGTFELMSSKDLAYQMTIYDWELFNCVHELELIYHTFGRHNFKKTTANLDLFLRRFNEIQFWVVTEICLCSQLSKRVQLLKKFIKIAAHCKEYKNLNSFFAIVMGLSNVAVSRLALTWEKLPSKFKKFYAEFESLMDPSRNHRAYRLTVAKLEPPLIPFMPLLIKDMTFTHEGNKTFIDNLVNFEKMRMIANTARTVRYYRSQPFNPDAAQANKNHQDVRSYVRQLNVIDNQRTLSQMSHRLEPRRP

Row | SMILES | Potency [1] | Potency [2] | Potency [3] | Potency [4] | Potency [5] | activation [3] | activity change, negative = inhibition [5]
1 | CCC(=O)N1N=C(c2cccs2)CC1c1ccc(OC)cc1 (stereo not given) | inactive | inactive | inactive | inactive | inactive |  | 
2 | CC(=O)Nc1ccc(NS(=O)(=O)c2cn(C)c(=O)n(C)c2=O)cc1 | inactive | inactive |  | inactive |  | 8.18% [at 17.1 µM, percent relative to cAMP agonist control] | 9.16% [at 30.8 µM]
3 | COc1ccc(/C=C2/SC(=S)N(c3ccc(S(=O)(=O)Nc4nccs4)cc3)C2=O)cc1 | 33.8 µM (active) | inactive | inactive | inactive | inactive |  | 
4 | Cc1cc(N)c2cc(NC(=O)/C=C/c3ccccc3Cl)ccc2n1 | 37.9 µM (active) | 100 µM (active) | 56.2 µM (active) | inactive | inactive |  | 
